Reference: PubChem BioAssay AID602399 (Sanford-Burnham Center for Chemical Genomics, 2012)
The campaign covered roughly 360,000 compounds. About 2,800 (0.78%) were called active. Only a selection was taken, and actives are over-represented in it overall. A number with no mark means an inactive call. Rule as the data show it: active = inhibition above about 26%; inactive = the rest.

Tested on: Nicotinate-nucleotide adenylyltransferase NadD (Staphylococcus aureus N315)
Experiment: S. aureus NadD enzyme activity blockers – biochemical, colorimetric, uHTS, primary screen (AID 602399)
Conditions: purified NadD enzyme, colorimetric absorbance read-out; at 20 µM; stronger effect = higher value

Going from `CCc1[nH]nc(C(=O)N2CCCC(CO)(Cc3ccc(F)cc3F)C2)c1C` (stereo not drawn) to `CN(C(=O)CC1C(=O)NCCN1Cc1ccc(F)cc1Cl)C1CCCCC1` (stereo not drawn), the inhibition rises from 1.03% to 3.03%.

First: Cc1ccc(-c2csc(N3CCN(c4cc5c(cc4Cl)nc(-c4ccncc4)n5CCOCCO)CC3)n2)cc1
Second: CCCn1c(C2CCCN2c2nc(-c3ccc(C)cc3)cs2)nc2cc(Cl)c(N3CCCCC3)cc21 (stereo not drawn)
The inhibition of the first is lower: -0.493% for the first, 7.02% for the second.

First: CC(=O)C1=C(C)NC2=C(C(=O)CC(C)(C)C2)C1C (stereo not drawn)
Second: CC(Oc1cccc(Cl)c1)C(=O)NC1CC(C)(C)NC(C)(C)C1 (stereo not drawn)
The inhibition of the first is higher: -0.177% for the first, -1.75% for the second.

Compared with `O=C1CSC(=S)N1/N=C/c1ccc(O)c([N+](=O)[O-])c1`, `Cn1ncc([N+](=O)[O-])c1C(=O)Nc1cc(Cl)ccc1Cl` is lower in inhibition: 5.51% for the first, -3.19% for the second.

Going from `CCOc1cc(/C=N/NC(=O)c2c(C)nc3ccc(Cl)cn23)ccc1O` to `O=C(N/N=C/c1cccc(OC(=O)c2ccc([N+](=O)[O-])cc2)c1)c1cccnc1`, the inhibition falls from -0.152% to -12.9%.

Going from `CCCCCCCC1(C)NC(=O)N(CC(=O)Nc2cc(C)on2)C1=O` (stereo not drawn) to `COCCNC(=O)CN(Cc1ccco1)C(=O)CCC(=O)Nc1nccs1`, the inhibition rises from -7.34% to -5.06%.

Going from `O=C(CC1C(=O)NCCN1CC(c1ccccc1)c1ccccc1)NCCc1cn[nH]c1` (stereo not drawn) to `C[C@H](NC(=O)CC[C@H]1O[C@@H](n2ccc(=O)[nH]c2=O)[C@H](O)[C@@H]1O)c1cccc2ccccc12`, the inhibition falls from 7.62% to -3.28%.

Going from `Cc1cc(C)c(OCC(=O)N(Cc2cccs2)C2CCS(=O)(=O)C2)c(C)c1` (stereo not drawn) to `CC(=O)Nc1cccc(C(=O)OCC(=O)c2ccc3c(c2)OCO3)c1`, the inhibition falls from -1.96% to -7.21%.

Going from `Brc1cnc(N2CCCC2)nc1N1CCCCC1` to `O=C(c1cccc(F)c1)N1CCN(c2ccc([N+](=O)[O-])c(N3CCCCC3)c2)CC1`, the inhibition falls from -5% to -9.3%.

Going from `Cc1cc2nc(-c3ccc(Cl)cc3)c(Cc3cccc(F)c3)n2c(C)c1Br` to `Cc1cc2nc(-c3ccc(F)cc3)c(Cc3ccsc3)n2c(C)c1Br`, the inhibition falls from 28.5% to 16.1%.

Going from `CCCSc1nc2[nH]ncc2c(=O)[nH]1` to `CCC1CCc2c(sc(NC(C)=O)c2C#N)C1` (stereo not drawn), the inhibition rises from 0.611% to 1.07%.

Compared with `CC(C)Oc1c(Br)cc(Br)cc1/C=N/NC(N)=S`, `CC(NC(=S)Nc1ccc(S(N)(=O)=O)cc1)c1ccc2c(c1)OCO2` (stereo not drawn) is lower in inhibition: 6.4% for the first, -0.72% for the second.

Compared with `COC(=O)c1ccc(C(=O)OC)c(NC(=S)N2CCN(c3ccc(F)cc3)CC2)c1`, `Cc1noc(C)c1S(=O)(=O)Nc1ccc(C(=O)N2CCN(c3ccc(F)cc3)CC2)cc1` is higher in inhibition: -1.25% for the first, 10.7% for the second.

Compared with `C=CCn1c(SCc2cccc(F)c2)nc2cc(C(=O)N3CCC(C(N)=O)CC3)ccc2c1=O`, `C/C(N)=C(/C#N)C(=O)COC(=O)C1CCN(C(=O)c2ccc(Cl)cc2)CC1` is lower in inhibition: -4.38% for the first, -7.06% for the second.

Compared with `COC(=O)c1ccc(/C=N/N2C(C)CCCC2C)cc1` (stereo not drawn), `O=C(COC(=O)C1CCCCC1)Nc1ccc([N+](=O)[O-])cc1` is higher in inhibition: -8.27% for the first, -1.2% for the second.

Going from `NS(=O)(=O)c1ccc(NC(=O)COC(=O)CCc2c[nH]c3ccccc23)cc1` to `O=C(COc1ccc([N+](=O)[O-])cc1)Nc1cccc(C(=O)Nc2ccccc2C(=O)O)c1`, the inhibition falls from -1.06% to -2.45%.

Compared with `O=C(COC(=O)c1ccc(Cl)nc1)NCc1ccc2c(c1)OCO2`, `COCCNC(=O)/C(C#N)=C/c1cccc(OCc2ccccc2)c1` is lower in inhibition: 0.8% for the first, -8.65% for the second.

Compared with `CC1Cc2[nH][nH]c(=O)c2C(C2CC2)O1` (stereo not drawn), `COc1ccc2[nH]c(=O)c(CN(Cc3nnnn3CCc3ccccc3)CC3CCCO3)cc2c1` (stereo not drawn) is higher in inhibition: -3.07% for the first, 14.2% for the second.

Going from `CCOc1ccc2[nH]c(=O)c(CN(Cc3nnnn3CCc3ccccc3)CC3CCCO3)cc2c1` (stereo not drawn) to `Cc1ccc(Cl)cc1N1CCN(C(=O)c2cccc3c(=O)c(C)c(-c4ccccc4)oc23)CC1`, the inhibition rises from 0.283% to 4.56%.

Going from `O=C(CCC(=O)N1CCCC1)Nc1ccc([N+](=O)[O-])cc1` to `COc1cc(/C=C(\C#N)C(=O)Nc2ccc3ccccc3c2)c([N+](=O)[O-])cc1OC`, the inhibition rises from -6.64% to 5.18%.

With `C/C(=N\NC(=O)OC(C)(C)C)c1ccc[nH]1` the inhibition was -6.93%.

`CCCn1c(C(C)Nc2nc(-c3ccc(C)cc3)cs2)nc2cc(Cl)c(N3CCCCC3)cc21` (stereo not drawn) was tested, and the inhibition was 30.3% (active).
For `Cc1cc(C(=O)N/N=C/c2ccc(O)c([N+](=O)[O-])c2)c(C)n1-c1ccc(F)cc1`, the inhibition was 33.3% (active).
In the case of `COc1cccc2c1C(=O)c1c(O)c3c(c(O)c1C2=O)CC(O)(C(C)=NNC(=O)c1ccc(Cl)c(Cl)c1)CC3OC1CC(N)C(O)C(C)O1` (stereo not drawn), the inhibition is reported as 38.5% (active).
With `Cc1cc2nc(-c3ccco3)c(Cc3cccc(F)c3)n2c(C)c1Br` the inhibition was 50.5% (active).
For `Cc1ccc(CSCC2Nc3ccc(C(=O)N4CCN(c5ccc(F)cc5)CC4)cc3NC2=O)cc1` (stereo not drawn), the inhibition was 73.7% (active).
`O=C1Nc2cc(C(=O)N3CCN(c4ccc(F)cc4)CC3)ccc2NC1CSCc1cccc(F)c1` (stereo not drawn) was tested, and the inhibition was 36.8% (active).
With `NS(=O)(=O)c1ccc(NC(=O)COC(=O)c2c3c(nc4ccccc24)/C(=C\c2ccc4c(c2)OCO4)CCC3)cc1` the inhibition was 54.7% (active).
For `NC(=O)c1ccc(NC(=O)COC(=O)c2c3c(nc4ccccc24)/C(=C\c2ccc4c(c2)OCO4)CCC3)cc1`, the inhibition was 55.2% (active).
For `CCC(c1nnnn1Cc1ccco1)N(Cc1cc2cc(OC)ccc2[nH]c1=O)C1CCCCC1` (stereo not drawn), the inhibition was 31.2% (active).
With `O=C(COc1ccc(/C=N/NC(=O)c2ccc(O)cc2)cc1)Nc1ccc([N+](=O)[O-])cc1` the inhibition was 71.1% (active).
With `O=C(COc1ccc([N+](=O)[O-])cc1)Nc1ccc(N2CCCC2)cc1` the inhibition was 42.4% (active).
With `COc1ccc(NC(=O)/C(C#N)=C\c2cc(OC)c(OCc3ccc(C(=O)O)cc3)cc2Br)cc1` the inhibition was 30.5% (active).
